Experimental data published in PubChem BioAssay (NCATS).
Inconclusive results are not listed. Activity calls are given as the source filed them. Calls follow the shape of the dose curve; as a rule, active = well fitted curve in the direction sought with a large enough effect; inconclusive = small, poorly fitted or top-dose-only effect, or another doubt; inactive = no such curve, though single readings can be large; an effect the other way counts as inactive or inconclusive.

What was measured:
[1] = target: Rap guanine nucleotide exchange factor 3 (Homo sapiens) (UniProt O95398); test: Confirmatory qHTS for antagonist of cAMP-regulated guanine nucleotide exchange factor 3 (EPAC1) (AID 1645880); conditions: EPAC1 Rap1B-BODIPY-GDP exchange, fluorescence; activity, negative = inhibition: at 115 µM (top of the series); also: nearly all actives have a fitted effect of over 55% in size; also: potency is read from the fitted curve at half-maximal effect;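 as to activity, negative = inhibition: plate controls were DMSO only for no effect and full effect of the ATA control for full effect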
Chain of Rap guanine nucleotide exchange factor 3 (Homo sapiens) (O95398 whole entry, looked up): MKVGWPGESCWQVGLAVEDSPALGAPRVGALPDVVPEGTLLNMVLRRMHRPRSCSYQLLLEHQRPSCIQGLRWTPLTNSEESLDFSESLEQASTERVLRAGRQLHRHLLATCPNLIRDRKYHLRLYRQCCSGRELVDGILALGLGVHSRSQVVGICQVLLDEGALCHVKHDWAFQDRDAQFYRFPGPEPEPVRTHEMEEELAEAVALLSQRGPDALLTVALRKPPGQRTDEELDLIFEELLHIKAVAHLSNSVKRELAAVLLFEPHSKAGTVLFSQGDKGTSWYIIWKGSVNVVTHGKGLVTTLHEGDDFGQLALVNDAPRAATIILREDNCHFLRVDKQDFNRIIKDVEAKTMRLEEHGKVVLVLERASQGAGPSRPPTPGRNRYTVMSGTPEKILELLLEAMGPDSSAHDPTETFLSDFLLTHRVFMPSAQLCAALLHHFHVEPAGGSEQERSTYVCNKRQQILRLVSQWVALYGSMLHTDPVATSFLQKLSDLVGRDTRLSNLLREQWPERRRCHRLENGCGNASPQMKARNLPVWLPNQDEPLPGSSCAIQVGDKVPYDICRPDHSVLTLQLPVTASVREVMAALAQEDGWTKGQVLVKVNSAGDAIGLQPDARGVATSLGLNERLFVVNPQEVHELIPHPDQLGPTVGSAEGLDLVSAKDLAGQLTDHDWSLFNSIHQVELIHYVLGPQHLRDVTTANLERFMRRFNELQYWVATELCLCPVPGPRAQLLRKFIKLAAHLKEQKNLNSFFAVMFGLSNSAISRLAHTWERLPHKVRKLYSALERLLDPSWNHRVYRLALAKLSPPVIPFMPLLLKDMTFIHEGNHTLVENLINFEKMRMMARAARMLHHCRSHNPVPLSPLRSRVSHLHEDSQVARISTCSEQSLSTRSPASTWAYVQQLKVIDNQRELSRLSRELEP
Procedure, shortened: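 Nucleotide exchange uses 100 nM EPAC1, 250 nM RAP1B-BODIPY-GDP and 50 uM GDP, with compounds in a concentration-titration series. After 5 min at room temperature, fluorescence (480 nm ex/540 nm em) is read every 5 min for 30 min. Data are normalized to control ATA and DMSO.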

[2] = target: Rap guanine nucleotide exchange factor 3 (Homo sapiens) (UniProt O95398); test: Confirmatory qHTS for agonist of cAMP-regulated guanine nucleotide exchange factor 3 (EPAC1) (AID 1645881); also: nearly all actives have a fitted effect of over 75% in size; also: potency is read from the fitted curve at half-maximal effect;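 as to activation: EPAC1 catalysed release of BODIPY-GDP from Rap1B seen as fluorescence loss; 100% = effect of cAMP agonist control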
[3] = target: Rap guanine nucleotide exchange factor 4 (Homo sapiens) (UniProt Q8WZA2); test: Confirmatory qHTS for agonist of cAMP-regulated guanine nucleotide exchange factor 4 (EPAC2) (AID 1645884);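 also: nucleotide exchange releases bodipy-GDP from Rap1 and this lowers its fluorescence; nearly all actives have a fitted effect of over 65% in size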; also: potency is read from the fitted curve at half-maximal effect; as to activation: % is scaled to controls: 0 for no effect and ±100 for the full control effect
Chain of Rap guanine nucleotide exchange factor 4 (Homo sapiens) (Q8WZA2 whole entry, looked up): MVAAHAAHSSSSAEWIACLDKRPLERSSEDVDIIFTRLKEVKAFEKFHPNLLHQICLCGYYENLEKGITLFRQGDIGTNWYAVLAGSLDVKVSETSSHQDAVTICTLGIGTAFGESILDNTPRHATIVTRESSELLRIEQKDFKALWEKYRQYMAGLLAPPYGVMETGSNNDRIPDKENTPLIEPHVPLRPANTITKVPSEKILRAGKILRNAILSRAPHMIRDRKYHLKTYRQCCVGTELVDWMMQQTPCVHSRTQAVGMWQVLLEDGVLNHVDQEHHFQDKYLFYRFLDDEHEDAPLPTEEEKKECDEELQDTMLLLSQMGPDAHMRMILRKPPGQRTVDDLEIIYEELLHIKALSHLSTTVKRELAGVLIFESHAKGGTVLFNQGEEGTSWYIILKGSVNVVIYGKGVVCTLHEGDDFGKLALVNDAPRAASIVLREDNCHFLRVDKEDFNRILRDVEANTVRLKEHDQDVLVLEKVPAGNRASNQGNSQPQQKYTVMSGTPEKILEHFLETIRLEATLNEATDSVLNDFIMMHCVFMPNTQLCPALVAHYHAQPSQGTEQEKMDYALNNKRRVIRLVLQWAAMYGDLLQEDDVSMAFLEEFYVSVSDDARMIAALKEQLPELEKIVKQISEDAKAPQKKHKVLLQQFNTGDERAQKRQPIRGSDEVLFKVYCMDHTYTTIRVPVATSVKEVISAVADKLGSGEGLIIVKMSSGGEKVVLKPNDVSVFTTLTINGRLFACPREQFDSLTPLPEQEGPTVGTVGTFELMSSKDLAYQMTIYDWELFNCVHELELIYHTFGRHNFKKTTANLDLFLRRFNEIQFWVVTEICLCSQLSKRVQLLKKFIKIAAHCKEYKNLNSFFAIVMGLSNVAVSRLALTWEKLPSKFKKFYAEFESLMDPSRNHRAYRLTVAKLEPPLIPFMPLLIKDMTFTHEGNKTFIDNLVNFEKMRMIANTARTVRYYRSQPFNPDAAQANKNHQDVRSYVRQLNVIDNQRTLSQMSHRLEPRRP

[4] = target: Rap guanine nucleotide exchange factor 3 (Homo sapiens) (UniProt O95398); test: Counterscreen qHTS for antagonist of cAMP-regulated guanine nucleotide exchange factor 3 (EPAC1) (AID 1645888);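 also: fluorescence loss as bound BODIPY-GDP is released from Rap1B; % of control where 0% means no effect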
Procedure, shortened: (§1)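 Rap1B-BODIPY-GDP 250 nM + GDP 50 uM; cpds 7-pt, final 9.74 nM–152 uM (activator mode) or from 7.32 nM upwards (inhibitor mode); RT; FI 480/540 nm at 5 and 30 min, then ± cAMP, reread.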

[5] = target: Rap guanine nucleotide exchange factor 3 (Homo sapiens) (UniProt O95398); test: Counterscreen qHTS for agonist of cAMP-regulated guanine nucleotide exchange factor 3 (EPAC1) (AID 1645889); also: nearly all actives have a fitted effect of over 40% in size; also: potency is read from the fitted curve at half-maximal effect; as to activation: % of control where 0% means no effect
Procedure, shortened: as §1

O=C(/C=C/c1ccco1)NCC1OCCc2ccccc21 (centres undefined)
active: Potency [1] 19 µM
inactive: Potency [2] | Potency [3] | Potency [4]

Cc1ccc(CNc2cc(C)nc3nc(-c4cccc(C)c4)nn23)cc1
inactive: Potency [1] | Potency [2] | Potency [3] | Potency [4]

COc1cc(OC)c2c(-c3ccccc3)cc(=O)oc2c1C(CC(=O)N1CCOCC1)c1ccc2c(c1)OCO2 (centres undefined)
inactive: Potency [1] | Potency [2] | activation [3] 1.13% [at 17.1 µM, percent relative to cAMP agonist control] | activity change, negative = inhibition [4] -9.45% [at 30.8 µM]

COc1ccccc1CN(C)CC(=O)Nc1ccccc1-c1ccccc1
inactive: Potency [1] | Potency [2] | Potency [3] | Potency [4]

Cc1cc(Nc2ccccc2)c2c([N+](=O)[O-])ccc(C)c2n1
inactive: Potency [1] | Potency [2] | Potency [3] | Potency [4]

O=C(Nc1sc2c(c1C(=O)O)CCC2)c1ccccc1F
inactive: Potency [1] | Potency [2] | Potency [3] | Potency [4]

Cc1oc2cc([N+](=O)[O-])c(O)c([N+](=O)[O-])c2c1C(=O)c1ccc(Br)cc1
active: Potency [1] 75.7 µM
inactive: Potency [2] | Potency [3] | Potency [4]

CC#C[C@@H](CC)c1ccc2ccn(C)c2c1
inactive: Potency [1] | Potency [2] | activation [3] 5.93% [at 17.1 µM, percent relative to cAMP agonist control] | activity change, negative = inhibition [4] -25.8% [at 30.8 µM]

CCN(CC)c1ccc2cc(-c3nnc(-c4cccc(Cl)c4)o3)c(=O)oc2c1
active: Potency [2] 44.7 µM | Potency [3] 35.5 µM
inactive: Potency [1] | Potency [4]

Cc1nc2sc(C(c3cccs3)N3CCN(C(=O)c4ccco4)CC3)c(O)n2n1 (centres undefined)
inactive: Potency [1] | Potency [2] | Potency [3] | Potency [4]

Cc1ccc(-c2nnc(Nc3ccc4c(c3)OCO4)c3ccccc23)cc1S(N)(=O)=O
active: Potency [1] 47.8 µM
inactive: Potency [2] | Potency [3] | Potency [4]

CCSc1nc(C)cc(C)c1S(=O)(=O)c1ccccc1C
inactive: Potency [1] | Potency [2] | activation [3] 3.71% [at 17.1 µM, percent relative to cAMP agonist control] | activity change, negative = inhibition [4] 8% [at 30.8 µM]

O=C(Cn1cnc2c(nnn2Cc2ccccc2)c1=O)N1CCN(c2ccccc2)CC1
inactive: Potency [1] | Potency [2] | Potency [3] | Potency [4]

Cc1ccc2oc(=O)c(/C=C(\O)c3ccco3)nc2c1
active: Potency [2] 89.1 µM | Potency [3] 100 µM
inactive: Potency [1] | Potency [4]

CCCOc1ccccc1NC(=O)c1c(-c2ccccc2)noc1C
inactive: Potency [1] | Potency [2] | Potency [3] | Potency [4]

CCC(C(=O)OC(C)C)c1ccc2ccccc2c1 (centres undefined)
inactive: Potency [1] | Potency [2] | Potency [3] | Potency [4]

CCOC(=O)C(C)Sc1ncnc2c1nnn2-c1ccc(F)cc1 (centres undefined)
inactive: Potency [1] | Potency [2] | activation [3] 3.03% [at 17.1 µM, percent relative to cAMP agonist control] | activity change, negative = inhibition [4] -4.79% [at 30.8 µM]

Cc1cc(NC(=O)COC(=O)C(C)Oc2ccc(Cl)cc2Cl)no1 (centres undefined)
inactive: Potency [1] | Potency [2] | Potency [3] | Potency [4]

O=S(=O)(O)c1ccc2c(c1)C(C(Cl)(Cl)Cl)OC(C(Cl)(Cl)Cl)O2 (centres undefined)
active: Potency [1] 31.6 µM
inactive: Potency [2] | activation [3] 2.99% [at 17.1 µM, percent relative to cAMP agonist control] | activity change, negative = inhibition [4] -10.8% [at 30.8 µM]

Cc1nc2cc(-c3ccsc3-n3c(C)ccc3C)[nH]n2c(=O)c1Cl
inactive: Potency [2] | Potency [3] | Potency [4]
active: Potency [1] 37.9 µM

COC(=O)/C(=C/Nc1ccc(O)cc1)[N+](=O)[O-]
inactive: Potency [1] | Potency [2] | Potency [3] | Potency [4]

Cc1nn(-c2ccccc2)c(Cl)c1/C=N/Nc1ccc(S(=O)(=O)Nc2ccccc2C(=O)O)cc1[N+](=O)[O-]
inactive: Potency [2] | Potency [3] | Potency [4]
active: Potency [1] 42.6 µM

CCSc1oc(-c2cccs2)nc1S(=O)(=O)c1ccccc1
inactive: Potency [1] | Potency [2] | Potency [3] | Potency [4]

CSc1nc(C)cc(C)c1S(=O)(=O)c1ccccc1C
inactive: Potency [1] | Potency [2] | activation [3] 8.78% [at 17.1 µM, percent relative to cAMP agonist control] | activity change, negative = inhibition [4] -5.37% [at 30.8 µM]

O=C1ON=C(c2ccccc2)/C1=C/c1ccc(-c2ccccc2[N+](=O)[O-])o1
inactive: Potency [2] | Potency [3] | Potency [4]
active: Potency [1] 37.9 µM

COc1ccc2c(c1)C(CC(C)=O)N(c1ccc(-c3cccnc3)cc1)C(c1ccsc1)=C2 (centres undefined)
inactive: Potency [1] | Potency [2] | Potency [3] | Potency [4]

CCC(=O)N1CCc2cc(OC)c(OC)cc2C1COc1ccc(F)cc1 (centres undefined)
inactive: Potency [1] | Potency [2] | activation [3] 5.75% [at 17.1 µM, percent relative to cAMP agonist control] | activity change, negative = inhibition [4] -5.57% [at 30.8 µM]

CCOC(=O)C1Nc2c(F)cc(C)cc2C2c3ccccc3CC12 (centres undefined)
inactive: Potency [1] | Potency [2] | Potency [3] | Potency [4]

COc1cccc(N(C(=O)c2ccco2)C(C(=O)NC2CCCC2)c2cccnc2)c1 (centres undefined)
inactive: Potency [1] | Potency [2] | Potency [3] | Potency [4]

CC(=O)c1ccc(N2CCN(C(=O)/C=C/c3ccc4ccccc4n3)CC2)cc1
active: Potency [3] 89.1 µM
inactive: Potency [1] | Potency [2] | Potency [4]

CC(=O)C1C(=O)C=C(c2cccs2)CC1c1ccccc1 (centres undefined)
inactive: Potency [1] | Potency [2] | activation [3] -4.19% [at 17.1 µM, percent relative to cAMP agonist control] | activity change, negative = inhibition [4] 2.3% [at 30.8 µM]

Cc1cc(C)nc(SCC(=O)c2ccc(F)c(C)c2)n1
inactive: Potency [1] | Potency [2] | Potency [3] | Potency [4]

O=C(COc1ccccc1Cl)Nc1ccc(C(=O)c2ccc(C(=O)O)cc2)cc1
inactive: Potency [1] | Potency [2] | Potency [3] | Potency [4]

COc1cc(CN2C(=O)C(C)ON=C2c2cccs2)cc(OC)c1 (centres undefined)
inactive: Potency [1] | Potency [2] | Potency [3] | Potency [4]

O=C(COc1ccccc1Br)Nc1ccccc1C(F)(F)F
inactive: Potency [1] | Potency [2] | Potency [3] | Potency [4]

Cc1ccc(Sc2ncccc2C(=O)N(C)Cc2cccs2)c(C)c1
inactive: Potency [1] | Potency [2] | Potency [3] | Potency [4]

Cc1ccc(-c2ccccc2C2=CC(=O)CC(C)(C)C2=O)cc1
inactive: Potency [1] | Potency [2] | activation [3] -2.04% [at 17.1 µM, percent relative to cAMP agonist control] | activity change, negative = inhibition [4] 11.7% [at 30.8 µM] | activation [5] 11.7% [at 30.8 µM]

O=C(O)c1ccccc1NS(=O)(=O)c1ccc(N/N=C/c2cccc(O)c2O)c([N+](=O)[O-])c1
inactive: Potency [2] | Potency [3] | Potency [4] | Potency [5]
active: Potency [1] 9.53 µM

Cc1ccc(-c2noc(CSc3nnnn3C3CCCCC3)n2)cc1
inactive: Potency [1] | Potency [2] | Potency [3] | Potency [4] | Potency [5]

CCOC(=O)c1c(-c2ccccc2)oc2ccc(OCC)cc12
inactive: Potency [1] | Potency [2] | Potency [3] | Potency [4] | Potency [5]

CCOC(=O)N/N=C/c1ccc(OCCSc2ccc(Cl)cc2)c(OC)c1
inactive: Potency [2] | Potency [3] | Potency [4] | Potency [5]
active: activity, negative = inhibition [1] -73.5%

Cc1nc(N(C)C)c2sc(=S)n(Cc3ccccc3)c2n1
inactive: Potency [1] | Potency [2] | activation [3] 11.2% [at 17.1 µM, percent relative to cAMP agonist control] | activity change, negative = inhibition [4] -16.2% [at 30.8 µM] | activation [5] 9.98% [at 30.8 µM]

COc1ccc(/C=C2/SC(=S)N(NS(=O)(=O)c3ccc(C)cc3)C2=O)cc1
active: Potency [1] 47.8 µM
inactive: Potency [2] | Potency [3] | Potency [4] | Potency [5]

Cc1ccc(C)c(Cn2cnc3ccccc3c2=O)c1
inactive: Potency [1] | Potency [2] | Potency [3] | Potency [4] | Potency [5]

Cc1cc(C)c(S(=O)(=O)N2CCCC2)c(C)c1
inactive: Potency [1] | Potency [2] | Potency [3] | Potency [4] | Potency [5]

Cc1ccc(NC(=O)COC(=O)c2ccccc2-c2nc3ccccc3s2)c(C)c1
inactive: Potency [1] | Potency [2] | Potency [3] | Potency [4] | Potency [5]

CN(C)c1ccccc1-c1cc(NC=O)c2ncc(-c3cccc(C(F)(F)F)c3)n2c1
inactive: Potency [2] | Potency [3] | Potency [4] | Potency [5]
active: Potency [1] 47.8 µM

CCOC(=O)c1[nH]c2ccc(OCC)cc2c1NC(=O)CN1CCN(c2ccccn2)CC1
inactive: Potency [1] | Potency [2] | Potency [3] | Potency [4] | Potency [5]

CCC(C)(C)C1CCc2c(sc(NC(=O)c3ccccc3C(=O)O)c2C#N)C1 (centres undefined)
active: Potency [1] 75.7 µM
inactive: Potency [2] | Potency [3] | Potency [4] | Potency [5]

CC(C)c1ccc(OCC(=O)Nc2cccc(C(=O)Nc3ccccc3C(=O)O)c2)cc1
active: Potency [1] 75.7 µM
inactive: Potency [2] | Potency [3] | Potency [4] | Potency [5]

CC(=NNC(=O)c1ccncc1)c1ccc2ccccc2c1O
active: Potency [2] 100 µM | Potency [3] 112 µM | Potency [5] 39.8 µM
inactive: Potency [1] | Potency [4]

COCCN(CCOC)Cc1cc(=O)oc2cc(C)c(Cl)cc12
inactive: Potency [1] | Potency [2] | Potency [3] | Potency [4] | Potency [5]

Cc1ccc(C)c(N2CCN(C(=O)CCCn3c(=O)c4cccn4c4cccnc43)CC2)c1
inactive: Potency [1] | Potency [2] | activation [3] 6.05% [at 17.1 µM, percent relative to cAMP agonist control] | activity change, negative = inhibition [4] -21.9% [at 30.8 µM]
active: Potency [5] 0.0089 µM

CC(=O)NC(c1ccccc1)c1nc(-c2cccs2)cs1 (centres undefined)
inactive: Potency [1] | Potency [2] | Potency [3] | Potency [4] | Potency [5]

C=CCn1c(SC(F)F)nc2scc(-c3ccco3)c2c1=O
inactive: Potency [1] | Potency [2] | Potency [3] | Potency [4] | Potency [5]

CC(C(=O)Nc1ccc(O)c(C(=O)O)c1)N1C(=O)/C(=C/c2cccs2)SC1=S (centres undefined)
inactive: Potency [2] | Potency [3] | Potency [4] | Potency [5]
active: Potency [1] 37.9 µM

CN(C)c1ccc(/C=C(\C#N)c2ccccn2)cc1
inactive: Potency [1] | Potency [2] | Potency [3] | Potency [4] | Potency [5]
